This is a sample that favours compounds with a hit; in the whole collection about 3% have one here.
A549 tox: counter-screen for Nrf2 inhibitors: cytotoxicity in A549 cells | AID 504648 | A549 ARE-Fluc cells, CellTiter-Fluor viability, 18-24 h | hit rate 0.16% among 390,000 | Potency, µM (top dose mostly 46 µM), for inactives: top-dose activity change, negative = cytotoxicity, most hits filed as inhibitors; further: on the % scale 0 is the no-effect control and ±100 the full control effect
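A549 ARE_Fluc cells in 5% FBS OPTI-MEM were exposed to compounds in concentration-response for 18-24 h at 37 deg C. Viability was read by CellTiter-Fluor fluorescence (Ex 405/Em 525) after 30 min, before the luciferase read.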
rTrxR1 inhibitor: inhibitors of rat thioredoxin reductase 1. O89049. recombinant rTrxR1, NADPH fluorescence consumption, selenite substrate. Potency, µM (series often up to 114 µM), inactives show top-dose activity change, negative = inhibition, most hits filed as inhibitors. hit rate 1% among 390,000. AID 588453; further: on the % scale 0 is the no-effect control and ±100 the full control effect; nearly all actives have a fitted effect of over 65% in size
Target sequence (O89049 whole entry, looked up): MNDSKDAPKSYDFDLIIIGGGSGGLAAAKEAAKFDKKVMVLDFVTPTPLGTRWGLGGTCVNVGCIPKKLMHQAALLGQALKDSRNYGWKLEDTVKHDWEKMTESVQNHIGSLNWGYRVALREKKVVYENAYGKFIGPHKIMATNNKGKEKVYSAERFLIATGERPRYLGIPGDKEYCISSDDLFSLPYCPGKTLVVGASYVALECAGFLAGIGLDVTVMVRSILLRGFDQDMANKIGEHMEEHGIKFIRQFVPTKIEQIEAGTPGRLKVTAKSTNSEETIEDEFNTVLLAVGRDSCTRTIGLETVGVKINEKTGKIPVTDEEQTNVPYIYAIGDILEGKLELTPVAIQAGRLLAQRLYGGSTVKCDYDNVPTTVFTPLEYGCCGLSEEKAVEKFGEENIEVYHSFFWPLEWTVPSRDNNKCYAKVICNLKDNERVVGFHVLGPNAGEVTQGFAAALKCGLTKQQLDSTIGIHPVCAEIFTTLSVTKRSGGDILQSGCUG
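Rat TrxR1 (90 nM in the dispensed reagent) was pre-reduced with 400 uM NADPH for 5 min at room temperature, then incubated with compound for 15 min. After 400 uM selenite was added, NADPH fluorescence (Ex 340/Em 450 nm) was followed for 8 min.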
TrxR1 substrate: substrates of rat thioredoxin reductase 1. Potency, µM (doses to about 114 µM), without a hit: at the top dose activity change, negative = substrate turnover. O89049. AID 588456. purified TrxR1 substrate turnover, NADPH consumption readout. hit rate 0.01% among 390,000; further: on the % scale 0 is the no-effect control and ±100 the full control effect; nearly all actives have a fitted effect of over 50% in size
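Rat TrxR1, dispensed at 90 nM, was prereduced with 400 uM NADPH (final) for 5 min at ~22 deg C, then incubated with compound 15 min before 400 uM selenite. A first-read NADPH fluorescence drop versus no-compound background flagged substrates.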
Nrf2 ARE act: activators of Nrf2 (ARE) signaling; AREc32 ARE-luciferase reporter (MCF7-derived line), luminescence, 24 h; Potency, µM (series often up to 46.1 µM), inactives show at the top dose activation, actives largely listed as activators; hit rate 0.31% among 410,000; AID 624171; further: % of control where 0% means no effect; nearly all actives have a fitted effect of over 65% in size
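Luminescent ARE reporter assay in AREc32_Fluc cells: overnight plating at 37 deg C, 24 hr compound incubation, Steady-Glo added, 30 min RT before reading.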
Nrf2 inh: Nrf2 pathway inhibition; A549 ARE-Fluc reporter, luciferase luminescence, 18-24 h; Potency, µM (titrated, usually from 46 µM), for inactives: at the highest dose activity change, negative = inhibition, hits mostly inhibitors; hit rate 2.1% among 360,000; AID 504444; further: on the % scale 0 is the no-effect control and ±100 the full control effect; nearly all actives have a fitted effect of over 60% in size
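Quantitative HTS in A549 cells stably bearing an antioxidant response element-firefly luciferase construct. Inhibition of Nrf2-driven transcription was scored by luminescence after 18-24 h of compound exposure at 37 °C.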
GALK inhibitor: blocks human galactokinase activity. Potency, µM (highest dose often 57.5 µM), inactives show top-dose activity change, negative = inhibition, usual class: inhibitors. Purified GALK, Kinase-Glo residual ATP luminescence. hit rate 0.007% among 270,000. AID 1868; further: on the % scale 0 is the no-effect control and ±100 the full control effect
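Kinase-Glo Plus luminescence measured ATP left after a 1 h room-temperature reaction. The reaction used 5 nM GALK, 100 uM galactose and 35 uM ATP at pH 8.0 (20 mM HEPES, 5 mM MgCl2, 60 mM NaCl, 1 mM DTT, 0.01% BSA).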
* hit, by the source's call; ? = inconclusive; · = no result given; [ ] = another dose, or the depositor's remark. The call rests on the fitted dose curve; in most records, active means well fitted curve in the direction sought with a large enough effect; inconclusive means small, poorly fitted or top-dose-only effect, or another doubt; inactive means no such curve, though single readings can be large; an effect the other way counts as inactive or inconclusive. Potency means the concentration at half of the fitted maximal effect.

SMILES	A549 tox	rTrxR1 inhibitor	TrxR1 substrate	Nrf2 ARE act	Nrf2 inh	GALK inhibitor
Cc1ccc(/C=C/C(=O)OC(C)C(=O)Nc2ccc(Cl)cn2)o1 (centres undefined)	-10%	14µM*	1%	?	2%	0%
CC(=O)N1CCSc2ccc(S(=O)(=O)NCCc3ccc(Cl)cc3)cc21	-18%	20%	-4%	0%	15µM*	1%
CCCCn1nc(NC(=O)c2cccs2)c2cc3cc(OC)ccc3nc21	-7%	11%[57.1 µM]	16%[57.1 µM]	7%	·	1%
CNC(=S)N1CCN(c2nc(-c3cccc(OC)c3)cs2)CC1	-4%	5%	-2%	6%	18µM*	-1%
N#Cc1ccccc1S(=O)(=O)N1CCN(Cc2cc3c(cc2Br)OCCO3)CC1	·	·	·	1%	·	·
CCOC(=O)c1cnc2ccc(OC)cc2c1NCCc1ccccc1	?	8%	8%	-1%	23µM*	·
O=S(=O)(c1ccc2c(c1)OCCO2)N1CCN(S(=O)(=O)c2ccccc2F)CC1	-6%	·	·	·	-8%	·
O=C(CN1C(=O)S/C(=C\c2ccccc2)C1=O)NNC(=O)c1ccccc1O	5%	18%	-21%[57.1 µM]	5%	30%	-1%
COc1cc(N(C)C)ccc1C=c1c2ccccc2n2c1cc(-c1ccccc1)[n+]2C	?	10%[11.4 µM]	8%[11.4 µM]	6%	15µM*	·
COc1ccc(C2CC(=O)Nc3c2c(=O)nc2c(C)cccn32)cc1 (centres undefined)	-4%	-2%	7%	-1%	14%	·
O=C(Nc1cc(Br)ccc1O)c1cc(-c2ccco2)on1	-5%	16%[57.1 µM]	8%[0.0914 µM]	4.5µM*	?	-8%
COc1cccc(N2CCN(C(=O)C3CCCN(S(=O)(=O)c4cccc5nsnc45)C3)CC2)c1 (centres undefined)	-10%	7%	-9%	0%	16µM*	·
COC(=O)C(CCSC)Nc1ncnc2onc(-c3ccc(F)cc3)c12 (centres undefined)	2%	8%[2.29 µM]	6%[2.29 µM]	14%	9%[9.27 µM]	·
COc1ccc(OC)c(NC(=O)C(NS(=O)(=O)c2ccc3c(c2)CCCC(=O)N3)C(C)C)c1 (centres undefined)	2%	8%[57.1 µM]	-2%[57.1 µM]	0%	?	·
CCOc1cc(CNCc2cc(OC)cc(OC)c2)ccc1OC	-8%	?	8%[57.1 µM]	1%	8.2µM*	-3%
O=C(c1cc(S(=O)(=O)N2CCCCC2)ccc1Cl)N1CCOCC1	-1%	13%[57.1 µM]	11%[0.0914 µM]	0%	0%	4%
COc1cc(C(C2C(=O)CC(C)(C)CC2=O)C2C(=O)CC(C)(C)CC2=O)cc(OC)c1OC	5%	?	10%[57.1 µM]	0%	0%	1%
CCOC(=O)c1ccccc1NC(=O)Cn1c(=O)n(CCC(=O)NCc2ccccc2OC)c(=O)c2ccccc21	5%	22%	9%	0%	12%	·
CCOC(=O)Cc1csc(NC(=O)NC2(C(F)(F)F)Oc3cc(Cl)c(Cl)cc3O2)n1	1%	?	12%[57.1 µM]	7%	·	1%
O=C(N/N=C\C=C\c1ccco1)c1cncc(Br)c1	-3%	50µM*	-16%	13µM*	-23%	-2%
CCOc1ccccc1CNC(=O)CCn1ccc2cc(S(=O)(=O)N3CCC(C)CC3)ccc21	-5%	11%	-2%	5%	?	·
O=C(COC(=O)c1ccc([N+](=O)[O-])o1)Nc1ccc(Br)cc1F	0%	5µM*	-6%	12%	-4%	·
CS(=O)(=O)c1ccc(/C=C2\C=Cc3ccccc32)cc1	·	-27%	-10%	·	·	·
O=c1[nH]c(Sc2ccc([N+](=O)[O-])cc2[N+](=O)[O-])nc2ccccc12	-17%	3.2µM*	-5%	?	-13%	·
Cc1cc(=O)oc2cc(OCc3ccc(C(=O)N4CCN(c5ccc([N+](=O)[O-])cc5)CC4)cc3)ccc12	-10%	13%	3%	-2%	-30%	·
CC(CNC(=O)c1ccc(Cn2c(=O)c3cccn3c3cccnc32)cc1)c1ccccc1 (centres undefined)	8%	52%	18%	0%	15%	·
Cc1ccc(S(=O)(=O)Oc2ccc(/C=N/NC(=O)c3nn(C)cc3Cl)cc2)cc1	-11%	6%	-2%	1%	18µM*	-4%
CCC(=O)Nc1ccc(N2CCN(C(=O)c3ccccc3C)CC2)cc1	-17%	31%	12%	-1%	-4%	2%
FC1(F)Oc2ccc(-c3ccc4ncnc(NCc5cccs5)c4c3)cc2O1	-13%	·	·	·	13µM*	·
